Test results taken from PubChem BioAssay (NCATS).
Inconclusive results are not listed. Active and inactive are the calls of the source. Unless noted, calls come from the whole dose curve; as a rule, active = well fitted curve in the direction sought with a large enough effect; inconclusive = small, poorly fitted or top-dose-only effect, or another doubt; inactive = no such curve, though single readings can be large; an effect the other way counts as inactive or inconclusive.

Experiments:
[1] = AP1 Signaling Pathway (AID 357; active = well fitted curve in either direction with a large enough effect, not every such curve was filed as active;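 note: ME-180 reporter cells stimulated with EGF at its EC50 level; % is set by controls: 0 for no effect and ±100 for the full control effect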); details: ME-180 (cervical carcinoma) AP-1-bla reporter, EGF-induced, beta-lactamase ratio, 5 h; at 38 µM (top of the series)
How it was run: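 Read-out was the 460nm/530nm emission ratio (excitation 405nm) after CCF4 loading for 2.5 hours at room temperature. Cells carried an AP-1-driven beta-lactamase reporter, were stimulated with EC50 EGF plus compound for 5 hours, and AC50 values came from titrations.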

[2] = biological target: Glucocorticoid receptor (Homo sapiens) (UniProt P04150); assay: GR-EFC Redistribution (AID 451; calls by dose curve; note: potency is the fitted concentration of half-maximal effect); details: CHO-K1 GR-EFC translocation, beta-gal luminescence, 2 h
Chain of Glucocorticoid receptor (Homo sapiens) (P04150 whole entry, looked up, the tested form may be a part): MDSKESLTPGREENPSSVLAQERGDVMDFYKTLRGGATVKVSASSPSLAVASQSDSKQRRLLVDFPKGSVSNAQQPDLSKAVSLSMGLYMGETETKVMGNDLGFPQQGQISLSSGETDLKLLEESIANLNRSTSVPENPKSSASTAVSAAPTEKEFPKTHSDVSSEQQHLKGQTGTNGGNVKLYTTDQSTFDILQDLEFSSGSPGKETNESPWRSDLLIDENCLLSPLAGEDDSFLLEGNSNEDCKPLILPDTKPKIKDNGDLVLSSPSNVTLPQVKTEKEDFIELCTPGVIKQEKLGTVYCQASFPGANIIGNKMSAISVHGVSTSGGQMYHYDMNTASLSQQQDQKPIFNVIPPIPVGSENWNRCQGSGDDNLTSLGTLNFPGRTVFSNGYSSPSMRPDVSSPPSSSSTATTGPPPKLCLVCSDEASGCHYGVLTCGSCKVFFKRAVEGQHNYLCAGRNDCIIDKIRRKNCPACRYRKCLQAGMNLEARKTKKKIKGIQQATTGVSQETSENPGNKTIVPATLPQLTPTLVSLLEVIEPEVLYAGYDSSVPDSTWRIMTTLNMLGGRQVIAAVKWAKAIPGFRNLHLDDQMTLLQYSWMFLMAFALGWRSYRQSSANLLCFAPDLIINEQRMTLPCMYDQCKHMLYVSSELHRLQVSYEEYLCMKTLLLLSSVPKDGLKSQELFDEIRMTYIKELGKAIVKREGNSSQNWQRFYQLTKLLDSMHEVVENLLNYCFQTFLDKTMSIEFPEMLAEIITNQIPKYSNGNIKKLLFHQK
How it was run: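 CHO-K1 cells expressing nuclear EA and GR-ED fragments of b-gal; compounds titrated up to 46 uM final, 2 h at 37 C. GR nuclear translocation read as complemented b-gal luminescence after 1 h RT detection.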

[3] = biological target: Mitogen-activated protein kinase 10 (Mus musculus) (UniProt Q61831); assay: JNK3 AlphaScreen Assay (AID 530; active = well fitted curve in either direction with a large enough effect, not every such curve was filed as active;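 note: kinase came from lysate of stimulated human HepG2 cells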; note: potency is the fitted concentration of half-maximal effect;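 for activity change, negative = inhibition: signal reports phosphorylation of biotinylated GST-cJun 1-79 at Ser73 with 10 µM ATP; % is set by controls: 0 for no effect and ±100 for the full control effect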); details: JNK3 lysate, c-Jun phosphorylation; series mostly up to 57.1 µM
How it was run: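 Activity was read by AlphaScreen after JNK3-containing HepG2 lysate (cytokine pre-activated) phosphorylated biotinylated GST-cJun with 10 uM ATP at room temperature. Phospho-Ser73 cJun antibody with Protein-A acceptor beads provided detection.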

[4] = biological target: 3',5'-cyclic-AMP phosphodiesterase 4B (Homo sapiens) (UniProt Q07343); assay: qHTS Assay for Inhibitors of PDE-IV (AID 607; active = well fitted activation curve with a large enough effect in the main read-out, with a control signal flat, not every such curve was filed as active; note: % of control where 0% means no effect); details: HEK293 ACTOne CNG channel cells, membrane potential fluorescence; series mostly up to 22.9 µM
Chain of 3',5'-cyclic-AMP phosphodiesterase 4B (Homo sapiens) (Q07343 whole entry, looked up): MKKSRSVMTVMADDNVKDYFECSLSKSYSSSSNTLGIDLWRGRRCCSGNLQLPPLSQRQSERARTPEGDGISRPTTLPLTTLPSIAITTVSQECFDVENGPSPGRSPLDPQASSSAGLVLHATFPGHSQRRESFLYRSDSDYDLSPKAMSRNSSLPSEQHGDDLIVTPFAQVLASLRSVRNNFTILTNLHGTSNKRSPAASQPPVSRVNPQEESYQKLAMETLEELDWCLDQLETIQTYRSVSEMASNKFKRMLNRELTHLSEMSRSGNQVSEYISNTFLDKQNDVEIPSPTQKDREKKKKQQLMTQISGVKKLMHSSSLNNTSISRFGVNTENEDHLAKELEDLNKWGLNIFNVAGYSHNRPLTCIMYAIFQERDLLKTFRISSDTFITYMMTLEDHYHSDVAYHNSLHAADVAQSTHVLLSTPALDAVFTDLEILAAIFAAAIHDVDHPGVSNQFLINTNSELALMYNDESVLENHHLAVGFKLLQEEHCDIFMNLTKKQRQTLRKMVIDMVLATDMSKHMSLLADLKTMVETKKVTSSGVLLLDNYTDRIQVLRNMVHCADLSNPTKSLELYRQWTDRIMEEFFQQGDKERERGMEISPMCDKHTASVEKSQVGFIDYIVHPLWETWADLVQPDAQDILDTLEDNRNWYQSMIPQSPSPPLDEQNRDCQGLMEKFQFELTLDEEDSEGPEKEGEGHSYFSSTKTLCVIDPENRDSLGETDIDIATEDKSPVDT
How it was run: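 Cell-based read-out of cAMP via a modified cyclic nucleotide-gated channel and membrane potential dye (535/590 nm) in HEK293 cells expressing PDE4 endogenously. Compounds tested up to 22.9 uM final; 100 uM RO 20-1724 reference.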

[5] = biological target: Muscarinic acetylcholine receptor M1 (Rattus norvegicus) (UniProt P08482); assay: qHTS Assay for Antagonists of Acetylcholine Muscarinic M1 Receptor: Measurement of IP-One Response (AID 944); details: CHO-M1 cells, IP-One HTRF, antagonist mode; series mostly up to 46.1 µM; note: nearly all actives have a fitted effect of over 75% in size; note: potency is the fitted concentration of half-maximal effect
Chain of Muscarinic acetylcholine receptor M1 (Rattus norvegicus) (P08482 whole entry, looked up): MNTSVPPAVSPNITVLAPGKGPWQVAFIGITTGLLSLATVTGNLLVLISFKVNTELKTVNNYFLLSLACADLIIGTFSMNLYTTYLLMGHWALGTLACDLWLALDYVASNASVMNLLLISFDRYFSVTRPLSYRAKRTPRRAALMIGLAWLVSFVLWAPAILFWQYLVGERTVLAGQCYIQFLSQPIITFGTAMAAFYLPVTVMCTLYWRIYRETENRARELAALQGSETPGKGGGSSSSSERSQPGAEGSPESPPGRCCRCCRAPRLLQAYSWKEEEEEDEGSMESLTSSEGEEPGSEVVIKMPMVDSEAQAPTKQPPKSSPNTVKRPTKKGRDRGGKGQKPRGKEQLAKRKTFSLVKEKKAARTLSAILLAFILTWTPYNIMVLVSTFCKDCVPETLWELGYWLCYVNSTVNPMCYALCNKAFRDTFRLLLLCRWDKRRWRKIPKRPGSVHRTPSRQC
How it was run: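 Antagonist mode with rat M1 receptor transfected into CHO cells. Compound is added first for 10 min, carbachol at its EC80 follows for 30 min, and lysis reagents then allow TR-FRET detection of accumulated IP1.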

[6] = biological target: Alpha-galactosidase A (Homo sapiens) (UniProt P06280); assay: Counterscreen for Glucocerebrosidase Inhibitors: qHTS Assay for Human alpha-Galactosidase at pH 4.5 (AID 992); details: purified enzyme, fluorogenic substrate; series mostly up to 76.9 µM; note: 0% is about no effect
Chain of Alpha-galactosidase A (Homo sapiens) (P06280 whole entry, looked up): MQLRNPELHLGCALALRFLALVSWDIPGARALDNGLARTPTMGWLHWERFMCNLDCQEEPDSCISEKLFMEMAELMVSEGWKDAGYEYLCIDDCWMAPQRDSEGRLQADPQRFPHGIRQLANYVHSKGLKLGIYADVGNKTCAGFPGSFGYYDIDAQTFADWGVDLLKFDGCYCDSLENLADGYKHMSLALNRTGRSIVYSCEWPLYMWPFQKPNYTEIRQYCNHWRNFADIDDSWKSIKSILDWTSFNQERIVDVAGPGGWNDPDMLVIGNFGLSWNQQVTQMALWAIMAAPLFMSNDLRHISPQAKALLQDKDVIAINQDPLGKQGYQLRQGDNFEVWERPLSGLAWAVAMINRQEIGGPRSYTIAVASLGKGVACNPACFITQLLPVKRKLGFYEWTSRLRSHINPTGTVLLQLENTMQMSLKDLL
How it was run: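 Fluorogenic 1536-well qHTS at pH 4.5 (citrate, Tween-20): 2 nM enzyme, 80 uM 4-MU-alpha-galactoside, 20 min room temperature, NaOH/glycine stop. Titration 0.7 nM to 77 uM, data normalized to no-enzyme and full-activity controls, Hill-fitted AC50.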

[7] = qHTS for Inhibitors of ATXN expression: Validation of Cytotoxic Assay (AID 588349); details: cytotoxicity counter-screen for ATXN expression inhibitors, cell viability; series mostly up to 57.1 µM; note: potency is the fitted concentration of half-maximal effect
How it was run: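 Titrated compounds are added to cultured HEK293 cells, which are then held at 37 degrees C for 72 hr; loss of intracellular ATP, measured with CellTiter Glo, indicates toxicity.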

[8] = test system: Zika virus NS2B-NS3 protease (unlinked); assay: Optimization of GU AMC qHTS for Zika virus inhibitors: Unlinked NS2B-NS3 protease assay (AID 1347151); details: recombinant ZIKV NS2B-NS3 protease, fluorogenic AMC substrate; series mostly up to 52.5 µM; note: nearly all actives have a fitted effect of over 80% in size; note: potency is the fitted concentration of half-maximal effect;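 for activity change, negative = inhibition: 0% = no-inhibitor control and -100% = no-enzyme control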
How it was run: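 Fluorescence gain (340/450 nm) over 15 min at room temperature, ~20% conversion, gave percent inhibition fitted to a 4-parameter Hill equation; enzyme was unlinked NS2B-NS3 (25 nM final), pH 8.0 Tris buffer.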

[9] = Counterscreen for APE1 Inhibitors: Fluorescent Dye Displacement Validation Assay (AID 1707); details: fluorescent dye displacement from DNA; series mostly up to 57.1 µM; note: potency is the fitted concentration of half-maximal effect;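 for activity change, negative = inhibition: plate controls were ThO with dsDNA and no compound for no effect and ThO without dsDNA for full effect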
How it was run: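 Counterscreen flags promiscuous DNA binders: compounds displacing ThO from duplex DNA (abasic THF site, 50 nM) reduce 540 nm emission (480 nm excitation). ThO 250 nM final; Tris-HCl pH 7.5 with NaCl, MgCl2 and Tween-20.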

[10] = qHTS for differential inhibitors of proliferation of Plasmodium falciparum line 3D7 (AID 1876); note: potency is the fitted concentration of half-maximal effect; details: P. falciparum 3D7 proliferation inhibition; series mostly up to 28.7 µM
[11] = qHTS for differential inhibitors of proliferation of Plasmodium falciparum line D10 (AID 1877); details: series mostly up to 28.7 µM;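 note: parasites grown with compound for 72 h before DNA staining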; note: potency is the fitted concentration of half-maximal effect;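 for activity change, negative = inhibition: plate controls were vehicle wells for no effect and reference inhibitor wells for full effect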
[12] = qHTS for differential inhibitors of proliferation of Plasmodium falciparum line Dd2 (AID 1882); details: Potency: Plasmodium falciparum Dd2 proliferation inhibition; series mostly up to 28.7 µM; note: nearly all actives have a fitted effect of over 65% in size; note: potency is the fitted concentration of half-maximal effect;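 for activity change, negative = inhibition: plate controls were DMSO vehicle for no effect and 0.29 µM artemisinin for full effect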
How it was run: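 SYBR Green DNA fluorescence (ex 485, em 535 nm) after overnight lysis quantifies parasite growth; compound exposure lasted 72 h at 37 C on infected red cells at 2.5% hematocrit, 0.3% parasitemia (final). Artemisinin 0.29 uM and vehicle wells define normalization.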

[13] = Validation screen for small molecules that induce DNA re-replication in MCF 10A normal breast cells (AID 463097); details: MCF 10A cells, DNA re-replication phenotype imaging; series mostly up to 46.1 µM; note: 0% is about no effect; nearly all actives have a fitted effect of over 60% in size
How it was run: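 Read-out is Hoechst total nuclear intensity by fluorescence scanning imager, flagging increased high-DNA-content nuclei. Compounds were incubated with MCF 10A cells for 48 hr (37 C, 5% CO2) before 40 min staining.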

[14] = biological target: Transient receptor potential cation channel subfamily V member 1 (Homo sapiens) (UniProt Q8NER1); assay: HTS Assay for Compounds that Act as Enhancers of the Vanilloid Receptor 1 (AID 488979); details: TRPV1-expressing cells, enhancer of channel activity, stimulated with capsaicin at EC20; series mostly up to 41.7 µM; note: 0% is about no effect
Chain of Transient receptor potential cation channel subfamily V member 1 (Homo sapiens) (Q8NER1 whole entry, looked up): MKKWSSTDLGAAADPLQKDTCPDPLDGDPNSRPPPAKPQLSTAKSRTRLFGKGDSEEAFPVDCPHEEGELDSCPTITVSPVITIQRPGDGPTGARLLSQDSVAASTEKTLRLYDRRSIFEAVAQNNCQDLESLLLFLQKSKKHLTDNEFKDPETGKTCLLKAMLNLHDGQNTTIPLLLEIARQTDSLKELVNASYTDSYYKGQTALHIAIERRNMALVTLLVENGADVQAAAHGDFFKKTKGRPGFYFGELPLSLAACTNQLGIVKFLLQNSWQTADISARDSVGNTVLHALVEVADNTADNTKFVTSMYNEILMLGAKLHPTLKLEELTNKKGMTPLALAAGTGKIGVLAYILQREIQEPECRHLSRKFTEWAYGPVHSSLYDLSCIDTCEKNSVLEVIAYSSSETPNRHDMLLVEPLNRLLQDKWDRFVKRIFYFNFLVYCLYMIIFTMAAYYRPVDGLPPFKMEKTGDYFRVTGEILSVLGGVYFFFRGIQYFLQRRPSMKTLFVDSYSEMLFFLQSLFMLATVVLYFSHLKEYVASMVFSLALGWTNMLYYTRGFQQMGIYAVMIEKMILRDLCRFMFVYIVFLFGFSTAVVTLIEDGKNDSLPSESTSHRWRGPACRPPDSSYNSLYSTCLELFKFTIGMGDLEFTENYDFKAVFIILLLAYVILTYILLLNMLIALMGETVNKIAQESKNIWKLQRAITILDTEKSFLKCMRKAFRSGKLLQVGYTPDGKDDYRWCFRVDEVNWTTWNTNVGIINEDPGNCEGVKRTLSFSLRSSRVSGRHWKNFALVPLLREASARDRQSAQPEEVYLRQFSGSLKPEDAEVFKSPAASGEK
How it was run: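 TRPV1 cells loaded with Fluo-8 calcium dye; compound added and Ca2+ signal (ex 480/em 520 nm) followed 3 min, then capsaicin at EC20 added and read 2 more min to detect enhancement.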

[15] = biological target: Galactokinase (Homo sapiens) (UniProt P51570); assay: qHTS Validation Assay for Inhibitors of Human Galactokinase (GALK) (AID 493189); details: purified human GALK enzyme activity, qHTS 7-point titration; series mostly up to 57.5 µM; note: 0% is about no effect
Chain of Galactokinase (Homo sapiens) (P51570 whole entry, looked up): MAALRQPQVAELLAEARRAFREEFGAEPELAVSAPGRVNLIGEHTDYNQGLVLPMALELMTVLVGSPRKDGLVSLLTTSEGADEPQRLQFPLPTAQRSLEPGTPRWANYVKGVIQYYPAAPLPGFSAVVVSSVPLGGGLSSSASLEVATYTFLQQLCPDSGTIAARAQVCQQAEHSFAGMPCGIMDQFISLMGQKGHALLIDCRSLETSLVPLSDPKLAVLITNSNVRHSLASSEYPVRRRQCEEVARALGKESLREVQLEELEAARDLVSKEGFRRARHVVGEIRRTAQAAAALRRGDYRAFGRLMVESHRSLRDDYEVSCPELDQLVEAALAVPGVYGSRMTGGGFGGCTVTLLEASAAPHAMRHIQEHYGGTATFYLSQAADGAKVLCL
How it was run: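 Inhibition was measured as remaining ATP, detected by luciferase luminescence after a 1 h room-temperature reaction. Final conditions: 5 nM GALK, 100 uM galactose, 35 uM ATP, pH 8.0 HEPES buffer.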

[16] = Validation screen for small molecules that induce DNA re-replication in SW480 colon adenocarcinoma cells (AID 504364); details: DNA re-replication phenotype (high-content imaging); series mostly up to 46.1 µM; note: 0% is about no effect
How it was run: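 Image-based qHTS: compounds were incubated with SW480 cells for 48 hr, nuclei stained with Hoechst, and per-nucleus fluorescence intensity scanned to flag cells with excess DNA content.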

[17] = NS1 protein of Zika virus - qHTS assay to identify small molecule inhibitors in human HEK 293 cells (AID 1347053); details: HEK293 ZIKV MR766 infection, NS1 TR-FRET, 24 h; series mostly up to 46.1 µM;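 note: plate controls were infected untreated cells for no effect and uninfected cells for full effect; nearly all actives have a fitted effect of over 55% in size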
How it was run: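 Read-out is a two-antibody TR-FRET for ZIKV NS1, normalized between uninfected cells and infected cells. Compound added 1 h before MR766 infection at MOI 0.5; human HEK 293 cells incubated 24 h, 37 C.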

[18] = test system: Zika virus NS2B-NS3 protease; assay: Primary screen GU AMC qHTS for Zika virus inhibitors (AID 1347154); details: Zika NS2B-NS3 unlinked protease, AMC fluorogenic substrate; series mostly up to 54.1 µM;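 note: 0% = no-inhibitor control and -100% = no-enzyme control; nearly all actives have a fitted effect of over 70% in size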
How it was run: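 Unlinked Zika NS2B hydrophilic domain–NS3 protease complex at 25 nM in 10 mM Tris-HCl pH 8.0, 0.01% Tween 20, with an AMC peptide substrate. Fluorescence change (340/450 nm) over 15 min at room temperature, normalized to controls, fitted to 4-parameter Hill.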

[19] = qHTS for differential inhibitors of proliferation of Plasmodium falciparum line 7G8 (AID 1815); details: Plasmodium falciparum 7G8 proliferation inhibition; series mostly up to 28.7 µM;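 note: parasite growth measured after three days of incubation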; note: potency is the fitted concentration of half-maximal effect;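 for activity change, negative = inhibition: plate controls were vehicle wells for no effect and reference inhibitor wells for full effect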
[20] = biological target: N-terminal Xaa-Pro-Lys N-methyltransferase 1 (Homo sapiens) (UniProt Q9BV86); assay: qHTS Assay for Inhibitors of N-terminal methyltransferase 1 (NTMT1): LOPAC validation of the NTMT1 SAHH-coupled ThioGlo3 Assay (AID 1347143); details: recombinant NTMT1, SAHH-coupled ThioGlo3 fluorescence; series mostly up to 114 µM;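 note: SAH from peptide methylation measured as thiol fluorescence via SAHH coupling and ThioGlo3; potency is the fitted concentration of half-maximal effect; nearly all actives have a fitted effect of over 70% in size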
Chain of N-terminal Xaa-Pro-Lys N-methyltransferase 1 (Homo sapiens) (Q9BV86 whole entry, looked up): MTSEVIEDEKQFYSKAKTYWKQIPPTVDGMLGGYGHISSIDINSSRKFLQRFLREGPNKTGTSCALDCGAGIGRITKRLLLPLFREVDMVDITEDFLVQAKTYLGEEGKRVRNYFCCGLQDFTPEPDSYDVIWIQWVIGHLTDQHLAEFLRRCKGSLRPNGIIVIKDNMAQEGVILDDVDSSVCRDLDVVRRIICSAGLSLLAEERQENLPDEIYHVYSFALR
How it was run: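 Steps: dispense 125nM NTMT1; pin-transfer test compounds at several concentrations, with 1uM RCC1-6 peptide as control; incubate 1 min; start with reagent holding 100uM SAM, 10uM SAHH, 15uM ThioGlo3; read at 0 and 30 min.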

CC[N+](CC)(CC)CC
inactive: activity change, negative = inhibition [1] -0.239% | Potency [2] > 46 µM | Potency [3] | Potency [4] | Potency [5] | outcome [6] | Potency [7] | Potency [8]

Cc1cccc(/C=C/c2ccccc2)n1
inactive: Potency [9] | Potency [10] | Potency [11] | Potency [12] | Potency [13] | outcome [14] | outcome [15] | outcome [16] | Potency [7] | outcome [17] | Potency [18]

O=Nc1c(-c2c(O)[nH]c3ccccc23)[nH]c2ccccc12
inactive: Potency [2] > 46 µM | Potency [5] | outcome [6] | outcome [14] | outcome [15] | outcome [16] | Potency [18]
active: Potency [3] 3.16 µM | Potency [19] 1.26 µM | Potency [10] 0.355 µM | Potency [11] 1.58 µM | Potency [12] 2.24 µM | Potency [20] 20 µM

S=C(Nc1ccccc1)Nc1nccs1
inactive: activity change, negative = inhibition [1] -16.9% | Potency [2] > 46 µM | Potency [3] | Potency [4] | Potency [5] | outcome [6] | Potency [9] | Potency [13] | outcome [14] | outcome [15]
active: Potency [19] 3.55 µM | Potency [10] 7.94 µM | Potency [11] 12.6 µM | Potency [12] 11.2 µM

CCc1ccc(/C=C2/SC(=S)NC2=O)cc1
inactive: outcome [17]
active: Potency [8] 23.8 µM

C1CCC(N=C(NC23CC4CC(CC(C4)C2)C3)N2CCOCC2)CC1
active: Potency [5] 17.8 µM | Potency [19] 7.94 µM
inactive: activity change, negative = inhibition [1] 8.68% | Potency [3] | Potency [4] | outcome [6] | Potency [9] | Potency [11] | Potency [13] | outcome [15] | outcome [16] | Potency [18]

Nc1c(S(=O)(=O)O)cc(Nc2ccc(Nc3nc(Cl)nc(Nc4ccc(S(=O)(=O)O)cc4)n3)c(S(=O)(=O)O)c2)c2c1C(=O)c1ccccc1C2=O
active: Potency [9] 8.91 µM | Potency [20] 44.7 µM | Potency [8] 10.6 µM
inactive: activity change, negative = inhibition [1] -21.1% | Potency [2] > 46 µM | Potency [4] | Potency [19] | Potency [10] | Potency [12] | Potency [13] | outcome [14] | outcome [16] | outcome [17]

O=C1c2ccccc2C(=O)c2c(NCCc3ccc(O)cc3)ccc(NCCc3ccc(O)cc3)c21
active: Potency [7] 8.91 µM

C[C@H](Cc1ccccc1)Nc1ncnc2c1ncn2[C@@H]1O[C@H](CO)[C@@H](O)[C@H]1O
inactive: Potency [7] | outcome [17] | Potency [8] | Potency [18]

Oc1cc2c(c(Cl)c1O)CCNCC2c1ccccc1 (centres undefined)
inactive: Potency [13] | outcome [14] | outcome [15] | outcome [16]
active: Potency [20] 39.8 µM

CN1C2CCCC1CC(NC(=O)c1nn(C)c3ccccc13)C2 (centres undefined)
active: Potency [20] 56.2 µM
